Laboratory results from the supplement of paper PMC13380429.

System: Vero E6 infected with SARS-CoV-2
Test: inhibition of SARS-CoV-2 cytopathic effect; higher = more antiviral protection, active = above 15
Settings: 48 h

Measured: inhibition of SARS-CoV-2 cytopathic effect

Oc1cc(O)cc(/C=C/c2ccc(O)c(O)c2)c1 [piceatannol]
inactive: 1 nM 2.41% | 8.33 nM -0.84% | 100 nM -0.97% | 833.33 nM 0.83% | 10000 nM 2.32%

CC[C@H]1OC(=O)C[C@@H](O)[C@H](C)[C@@H](O[C@@H]2O[C@H](C)[C@@H](O[C@H]3C[C@@](C)(O)[C@@H](O)[C@H](C)O3)[C@H](N(C)C)[C@H]2O)[C@@H](CC=O)C[C@@H](C)C(=O)/C=C/C(C)=C/[C@@H]1CO[C@@H]1O[C@H](C)[C@@H](O)[C@@H](OC)[C@H]1OC
inactive: 1 nM -4.49% | 8.33 nM -1.15% | 100 nM -2.1% | 833.33 nM -0.46% | 10000 nM 4.02%

O=C1NCCNC1c1cccs1 (stereo not given) [tenilsetam]
inactive: 1 nM 3.34% | 8.33 nM 0.52% | 100 nM -1.98% | 833.33 nM -2.12% | 10000 nM -1.68%

CC(=O)OCC(=O)[C@@]12OC3(CCCC3)O[C@@H]1C[C@H]1[C@@H]3CCC4=CC(=O)C=C[C@]4(C)[C@@]3(F)[C@@H](O)C[C@@]12C [amcinonide]
inactive: 1 nM -1.51% | 8.33 nM -0.7% | 100 nM -1.46% | 833.33 nM -0.87% | 10000 nM -3.21%

COc1ccc(/C=C/CCCCOc2ccc(C(=O)c3cccc(C(=O)O)c3)cc2CCC(=O)O)cc1
inactive: 1 nM 2.26% | 8.33 nM 1.45% | 100 nM 0.3% | 833.33 nM -3.65% | 10000 nM -3.88%

COc1ccc(CCN(C)CCCN2CCc3cc(OC)c(OC)cc3CC2=O)cc1OC [zatebradine]
inactive: 1 nM 0.14% | 8.33 nM 1.94% | 100 nM 1.29% | 833.33 nM 0.25% | 10000 nM -2.07%
